# Measured values published in PubChem BioAssay (NCATS).
# Inconclusive results are not listed. A call without a number means that no potency is given here. Values without a mark were called inactive. Activity calls are given as the source filed them. Calls come from the whole dose curve; as a rule, active = well fitted curve in the direction sought with a large enough effect; inconclusive = small, poorly fitted or top-dose-only effect, or another doubt; inactive = no such curve, though single readings can be large; an effect the other way counts as inactive or inconclusive.
# Key:
# [1] = Primary qHTS for inhibitors of nuclear receptor binding SET domain protein 2 (NSD2) in an isogenic RCH-ACV NSD2 p.E1099K mutant (9B) (AID 1645876); details: RCH-ACV NSD2 E1099K (9B) viability, CellTiter-Glo, 72 h; series mostly up to 44.9 µM
# [2] = Primary qHTS for inhibitors of nuclear receptor binding SET domain protein 2 (NSD2) in an RCH-ACV wild type WT cells (2C) (AID 1645877); details: RCH-ACV (leukaemia line) NSD2 WT (2C) viability, CellTiter-Glo, 72 h; series mostly up to 44.9 µM
# Note: nearly all actives have a fitted effect of over 70% in size.
SMILES,Potency [1],Potency [2],"activity change, negative = viability loss [1]",outcome [2]
Cc1c(N2C(=O)c3ccc(C(=O)O)cc3C2=O)c(=O)n(-c2ccccc2)n1C,inactive,inactive,–,–
CCC[C@@H]1C[C@@H](C(=O)N[C@H](C(C)Cl)[C@H]2O[C@H](SC)[C@H](O)[C@@H](O)[C@H]2O)N(C)C1 (stereo partly specified),inactive,inactive,–,–
C=CC1(C)C=C2C(=O)CC3C(C)(C)CCCC3(C(=O)O)C2(O)CC1 (stereo unspecified),inactive,inactive,–,–
CC(C)=CC/C=C(/C)[C@H]1CC[C@]2(C)[C@@H]1[C@H](O)CC1[C@@]3(C)CC[C@H](O)C(C)(C)[C@@H]3[C@@H](O[C@@H]3O[C@H](CO)[C@@H](O)[C@H](O)[C@H]3O[C@@H]3O[C@@H](C)[C@H](O)[C@@H](O)[C@H]3O)C[C@]12C (stereo partly specified),inactive,inactive,–,–
CC1=CC(=O)C2C(C)(C)CC(O)CC2(C)C1CO (stereo unspecified),inactive,inactive,–,–
CC(=O)OC[C@@]12[C@H](O)C[C@]3(C)C(=CCC4[C@@]5(C)CC[C@H](O[C@@H]6O[C@H](C(=O)O)[C@@H](O[C@@H]7O[C@H](CO)[C@@H](O)[C@H](O)[C@H]7O)[C@H](O)[C@H]6O[C@@H]6O[C@H](CO)[C@@H](O)[C@H](O)[C@H]6O)[C@](C)(CO)C5CC[C@]43C)[C@@H]1CC(C)(C)[C@@H](OC(C)=O)[C@@H]2O (stereo partly specified),–,–,3.64% [at 9.23 µM],inactive [at 9.23 µM]
CC1CCC2C(C)(C)CC(C)(CO)C2(O)C1C(=O)O (stereo unspecified),inactive,inactive,–,–
C=C[C@@]1(C)CC(=O)C2[C@](C)(O1)[C@@H](OC(C)=O)[C@@H](O)[C@H]1C(C)(C)CCC[C@]21C (stereo partly specified),–,–,1.01% [at 9.23 µM],inactive [at 9.23 µM]
